ALR H2O2 inh = inhibitors of human ALR sulfhydryl oxidase, primary screen, biochemical, H2O2 detection, HRP-luminol luminescence, single point; FAD-linked sulfhydryl oxidase ALR (Homo sapiens), P55789; purified ALR, DTT oxidation; inhibition, % (test concentration not listed); actives 3.8% (n = 290,000); AID 485317, 2010;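 active means mean replicate inhibition above about 79%, with every replicate also reaching it, limit read from the data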
Target sequence (P55789 whole entry, looked up): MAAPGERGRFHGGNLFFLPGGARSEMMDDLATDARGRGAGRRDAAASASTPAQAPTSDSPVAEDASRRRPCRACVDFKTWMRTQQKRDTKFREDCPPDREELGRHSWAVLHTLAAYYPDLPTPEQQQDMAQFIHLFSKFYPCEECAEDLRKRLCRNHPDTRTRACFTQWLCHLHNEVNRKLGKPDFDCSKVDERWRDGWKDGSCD
APOBEC3A inh = APOBEC3A ssDNA deaminase inhibitors, primary screen, selectivity assay for APOBEC3G inhibitor project, biochemical, FAM/TAMRA oligo cleavage fluorescence | DNA dC->dU-editing enzyme APOBEC-3A (Homo sapiens), P31941 | recombinant A3A, FAM/TAMRA ssDNA deamination fluorescence | inhibition, % at 20 µM | actives 0.41% (n = 330,000) | AID 493011, 2011;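 active means at least 40% inhibition at 20 µM here, with at most 30% in a related deaminase screen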;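 further: plate controls were A3A with DMSO for no effect and wells lacking A3A enzyme for full effect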
PHOSPHO1 block = PubChem AID 1565; recombinant PHOSPHO1, absorbance phosphatase assay; actives 1.1% (n = 290,000); inhibition, % at 13.3 µM; in the data active means inhibition above about 60%
aDG glyco up = activators of alpha-DG glycosylation, primary screen, uHTS, Pro5-aDG cells, AlphaScreen; activation, % at 10 µM; alpha-DG glycosylation AlphaScreen (IIH6); 0% Pro5, 100% B10-LARGE cell signal; actives 0.22% (n = 360,000); AID 624168, 2012;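 active means activation of at least 8% versus controls, or a plate z-score of at least 8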;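 further: Pro5 are CHO cells carrying HIG-tagged alpha-DG that lacks glycosylation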
APOBEC3G inh = APOBEC3G DNA deaminase inhibitors, primary screen, biochemical, fluorescence, single-stranded DNA substrate, uHTS; recombinant A3G, ssDNA deamination FAM/TAMRA fluorescence; AID 493012, 2011; actives 0.28% (n = 330,000); inhibition, % at 20 µM; DNA dC->dU-editing enzyme APOBEC-3G (Homo sapiens), Q9HC16;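 active means inhibition of at least 40% at 20 µM, with no more than 30% in the related APOBEC3A deaminase screen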;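 further: plate controls were DMSO wells with A3G for no effect and wells lacking A3G enzyme for full effect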
Target sequence (Q9HC16 whole entry, looked up): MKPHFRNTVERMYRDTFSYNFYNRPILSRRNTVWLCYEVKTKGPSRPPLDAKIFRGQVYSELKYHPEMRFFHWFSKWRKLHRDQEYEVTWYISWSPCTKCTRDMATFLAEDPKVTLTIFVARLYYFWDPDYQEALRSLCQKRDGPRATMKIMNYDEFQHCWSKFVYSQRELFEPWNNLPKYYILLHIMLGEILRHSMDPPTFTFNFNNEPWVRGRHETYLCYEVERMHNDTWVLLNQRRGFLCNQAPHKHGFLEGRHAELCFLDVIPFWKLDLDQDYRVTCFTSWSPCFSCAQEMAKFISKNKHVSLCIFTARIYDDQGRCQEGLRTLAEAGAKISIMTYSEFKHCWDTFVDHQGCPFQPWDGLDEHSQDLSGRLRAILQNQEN
rCAG binder = binders of r(CAG) RNA repeats, primary screen, biochemical, fluorescence; AID 651821, 2012; actives 1.3% (n = 370,000); r(CAG) RNA repeat, TO-PRO-1 dye displacement fluorescence; inhibition, % at 3 µM;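 active means inhibition above the plate cutoff, the mean of all test compounds on that plate plus 3 SD, cut at about 35% in these data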;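 further: 0% = DMSO alone and 100% = 100 µM mitoxantrone as full dye displacement; higher means more dye released from RNA so lower well fluorescence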
Numbers without * were called inactive; ? = inconclusive; . = no result given. Sampled rows, rich in hits. Any-hit rate of the full collection: about 5.4%.

SMILES | ALR H2O2 inh | APOBEC3A inh | PHOSPHO1 block | aDG glyco up | APOBEC3G inh | rCAG binder
O=C(CSc1nnc(CNC(=O)c2c(F)cccc2Cl)o1)Nc1ccc2c(c1)OCCO2 | 99* | 1 | 8 | 0 | 2 | 3
CCNc1nc(NCC)nc(N/N=C/c2ccc(N(C)C)cc2)n1 | 99* | -5 | 32 | 0 | -10 | -1
Cc1c(Cl)cccc1NC(=O)CSc1nc(=O)n(CCCN2CCOCC2)c2c1CCC2 | 94* | -3 | . | 0 | -6 | -13
O=CN/C=C/c1cc(O)ccc1O | 98* | 39 | 33 | 0 | 61 | 11
COC(=O)c1cc(-c2ccc(C)c(C)c2)c(=O)n2c1CCC2 | . | . | . | . | . | 3
COc1ccc(Nc2cc(C)c3c(O)cccc3n2)cc1 | 84* | -3 | 27 | 0 | 4 | 8
O=C(CSc1nc(=O)n(CCN2CCOCC2)c2c1CCC2)Nc1ccc(OC(F)(F)F)cc1 | 97* | -3 | . | 0 | -9 | -4
CCc1cccc(NC(=O)C2CCCN(c3ncnc4c3nc3n4CCCCC3)C2)c1 (centres undefined) | 2 | -4 | 63* | 0 | -7 | 0
Cc1ccccc1CNC(=O)C1CCC(CNS(=O)(=O)c2cccc3cccnc23)CC1 (centres undefined) | . | . | . | . | . | 2
CC(=O)C1=CCC(c2cccc(Cl)c2)N(S(=O)(=O)c2ccc(C)cc2)C1 (centres undefined) | . | . | . | 0 | . | 2
COC(=O)[C@]12C[C@H](CC(=O)NCCc3ccccc3OC)C(=O)N(Cc3ccco3)C1=C[C@H](COCc1ccccc1)O[C@@H]2C | . | . | . | . | . | 7
CCOc1ccc(-c2nc(CSCC(=O)NCC3CCCO3)c(C)o2)cc1 (centres undefined) | 99* | 2 | 12 | 1 | 2 | -8
CCCN1CCCc2cc(CN)ccc21 | 100* | -9 | 21 | 0 | -8 | -1
COc1ccc(OC)c(S(=O)(=O)N2CCC(C(=O)N3CCN(C4CCCCC4)CC3)CC2)c1 | . | . | . | . | . | 0
O=C(NCC1CCCO1)c1cccc(S(=O)(=O)Nc2ccc(SC(F)F)cc2)c1 (centres undefined) | 98* | -3 | . | 0 | -5 | 12
O=C(CSc1nc(=O)n(CCCN2CCOCC2)c2c1CCCC2)Nc1cccc(F)c1 | ? | -4 | . | 0 | -8 | -6
O=C(c1ccncc1)N1CC[C@H]2[C@H](CCCN2Cc2cc(F)cc(F)c2)C1 | . | . | . | . | . | 1
CCC(C)Nc1nc2c(c(=O)n(C)c(=O)n2C)n1Cc1ccc(F)cc1 (centres undefined) | 90* | -6 | -10 | 0 | -7 | -8
CCc1c(O)nc(SCC(=O)Nc2ccccc2OC)[nH]c1=O | 99* | -1 | -8 | 0 | -3 | -1
Cc1cc(NC(=S)Nc2ccc(C)c(Cl)c2)n[nH]1 | 97* | 1 | -51 | 0 | -3 | 0
CCn1ncc(C2=NOC(C(=O)Nc3cccc(C(C)=O)c3)C2)c1C (centres undefined) | 97* | 3 | 2 | 1 | -6 | 0
CCc1nnc(NC(=O)c2cc(-c3ccccn3)nc3ccc(Br)cc23)s1 | -1 | 0 | 72* | 0 | -4 | 7
CCOC(=O)[C@]12CCCC=C1N(Cc1ccc(Cl)cc1Cl)C(=O)[C@H](CC(=O)NCC13CC4CC(CC(C4)C1)C3)C2 | . | . | . | 0 | . | 10
COc1cccc(NC(=O)CN(C)C(=O)c2cccnc2Nc2cccc(C(F)(F)F)c2)c1 | -4 | -1 | . | 0 | -4 | .
CC(=Nc1ccccc1O)c1sc2ccccc2c1O | 92* | 5 | 12 | 0 | 1 | 4
SMILES | ALR H2O2 inh | APOBEC3A inh | PHOSPHO1 block | aDG glyco up | APOBEC3G inh | rCAG binder
CCn1c(SCC(=O)Nc2c(C)n(C)n(-c3ccccc3)c2=O)nc2c1c(=O)n(C)c(=O)n2C | -11 | 3 | 64* | 0 | 1 | -3
Cc1cccc(-c2nc(CSc3nc4c(c(=O)[nH]3)CCC4)c(C)o2)c1 | 99* | -3 | -9 | 0 | -3 | 4
CC(=O)Nc1ccc(S(=O)(=O)Nc2ccc(Nc3ccccc3)cc2)cc1 | 99* | -5 | . | 0 | -9 | 15
CCOc1cccc(-c2cc(C(=O)NN)[nH]n2)c1 | 79* | -1 | 3 | 0 | -12 | 8
Cc1csc(NC(=O)CSc2[nH]c(=O)ncc2C)n1 | 99* | 1 | . | 0 | -2 | 3
CCCCCCCCNS(=O)(=O)CC1NCc2ccc(C)cc21 (centres undefined) | . | . | . | . | . | 5
CN(C)c1ccc(CNc2ccccn2)cc1 | 98* | -7 | . | 0 | -12 | -2
COC(=O)Nc1ccc(S(=O)(=O)N2CCC(C(=O)N(C)C3CCCCC3)CC2)cc1 | 92* | -4 | -29 | 0 | -4 | 4
O=C(O)c1ccccc1C(=O)Nc1ccc(Oc2ccc3ccccc3c2)cc1 | 99* | -1 | 48 | 0 | -1 | 5
CCOc1ccc(C(C)=O)cc1CN1c2ccc(S(N)(=O)=O)cc2CC1C (centres undefined) | 79* | -2 | 13 | 0 | 14 | -2
C=CCn1c(N)c(C(=O)NCc2ccco2)sc1=S | 98* | -1 | 7 | 0 | -4 | -1
Cc1c(NC(=O)COC(=O)COc2ccc(Nc3ccccc3)cc2)c(=O)n(-c2ccccc2)n1C | 99* | 2 | 20 | 0 | -6 | 5
Cc1nnc(SCC(=O)Nc2nccs2)n(N)c1=O | 24 | -2 | 32 | 0 | -5 | 1
CC(=O)Nc1ccc(NCc2ccc(C)s2)cc1 | 96* | -8 | 24 | 0 | 0 | 2
C[C@@H]1/C=C/CC(=O)N[C@H](c2cccc(Br)c2)[C@H](C)/C=C/CC(=O)N[C@@H]1c1cccc(Br)c1 | . | . | . | . | . | 8
O=C(CCCn1c(=S)[nH]c2cc3c(cc2c1=O)OCO3)N1CCN(c2ccc(Cl)cc2)CC1 | -4 | 2 | 54 | 1 | -7 | 1
COc1ccc(CCN(Cc2cccs2)S(=O)(=O)c2ccc(C)c(C)c2)cc1OC | . | . | . | . | . | 7
O=C(NC(=S)Nc1cccc2cc(O)ccc12)c1ccco1 | 94* | 1 | 16 | 0 | -1 | 10
CCOC(=O)Cc1cc(=O)c2c(=O)n(-c3ccccc3)[nH]c2[nH]1 | 78* | 3 | 22 | 0 | 2 | 27
CC(C)CN1C(=O)[C@]2(CC(=O)N(C)C2c2ccccc2)c2cc(-n3cc(-c4ccccc4)nn3)ccc21 (some centres undefined) | . | . | . | . | . | 3
COc1ccc(S(=O)(=O)NC(=O)C2(C)CCN2C(=O)C2(c3ccccc3)CCCC2)cc1 (centres undefined) | . | . | . | 0 | . | 27
NNC(=O)c1cccc(COc2cccc(Br)c2)c1 | -5 | -1 | 42 | 0 | -5 | 8
Nc1c(C(=O)NCC(O)c2ccccc2)cnn1-c1ccccc1 (centres undefined) | . | . | . | . | . | 3
CCOc1ccccc1N1CCN(S(=O)(=O)c2cc(C)ccc2OC)CC1 | . | -2 | -22 | 0 | -5 | -10
